Source: PubChem BioAssay (several laboratories)
Rows were chosen to be rich in hits. Some 27% of all compounds tested hit in one or more screens of this group.
CYP2C19 act: cytochrome P450 2C19 (human) activation. P33261. recombinant CYP2C19, luciferin-H EGE luminescence; stronger effect = higher value; 0 = fully inhibited enzyme, 1 = untreated enzyme. 96,000 tested, under 10 active. activation factor at 5 µM;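 active means activation factor of at least 2 at 5 µM in the primary screen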
CYP2C9 inh: human CYP2C9 inhibition; CYP2C9 Supersomes, luciferin-H conversion, luminescence; inhibition, % at 5 µM; 96,000 compounds, 20% hits;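 active means blocking of liver enzyme CYP2C9 beyond about 50% at 5 µM, limit read from the data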
CYP2C19 inhib: blocks human cytochrome P450 2C19; P33261; CYP2C19 Supersomes, luciferin-H EGE luminescence, 30 min; inhibition, % at 5 µM; 96,000 compounds, 21% hits;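 active means CYP2C19 inhibition above a set limit at 5 µM in the primary screen, cut at about 50% in these data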
Cav32 inh: human Cav3.2 channel inhibition, primary screen | O95180 | B-score at 10 µM | AID 449739 | Cav3.2-expressing cells, Fluo-4 calcium fluorescence FDSS; stronger effect = lower value | 100,000 compounds, 4% hits;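 active means single-dose well whose peak fluorescence ratio is a statistical outlier from its plate by either plate-standardised score or position-corrected B-score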
CYP2C9 act: increases human cytochrome P450 2C9 activity; P11712; recombinant CYP2C9, luciferin-H conversion, luminescence; stronger effect = higher value; factor 1 = untreated enzyme, 0 = blocked; activation factor at 5 µM; 96,000 compounds, 1.4% hits; AID 1024;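 active means activation factor of 2 or more for CYP2C9 at a 5 µM dose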
Each line names hits and unclear results; the compound was inactive in the other large screens.

CCOC(=O)Cn1c(=O)cnc2ccccc21	none
O=[N+]([O-])c1ccc(-c2cc(-c3ccncc3)nc3ccc4ccccc4c23)cc1	none
Clc1cccc(Cl)c1-c1nnc2ccc(N3CCOCC3)nn12	CYP2C9 inh 68, CYP2C19 inhib 52
O=C(O)C1C2C=CC3(CN(Cc4ccncc4)C(=O)C13)O2 (configuration not stated)	none (no result: CYP2C19 act, CYP2C9 inh, CYP2C19 inhib, CYP2C9 act)
O=C(NCc1nc2ccccc2[nH]1)C1=C[C@H](C2CC2)C[C@H](OCc2ccc(CO)cc2)O1	none (no result: CYP2C19 act, CYP2C9 inh, CYP2C19 inhib, CYP2C9 act)
O=C(Nc1c(C(=O)NCc2ccco2)cnn1-c1ccccc1)c1cccc(F)c1	CYP2C9 inh 87, CYP2C19 inhib 67
COc1ccc2cc(CN(CC3CCCO3)S(=O)(=O)c3ccccc3)c(=O)[nH]c2c1 (configuration not stated)	CYP2C9 inh 86
CCCNC(=O)NC(=O)CN1C(=O)NC(C)(c2ccc(C)cc2)C1=O (configuration not stated)	none
COc1ccccc1C(=O)Nc1ccc(S(=O)(=O)Nc2cc(C)nc(C)n2)cc1	CYP2C9 inh 55.9
O=C(COC(=O)Cc1cn2ccsc2n1)NC12CC3CC(CC(C3)C1)C2	CYP2C19 inhib 59
CCCCOc1ccc(/C=N/NC(=S)Nc2cccc(C)c2C)cc1	none
NNC(=O)CN1C(c2ccc(Cl)cc2)=Nc2ccc(Br)cc2C1c1ccccc1 (configuration not stated)	CYP2C9 inh 58.1, Cav32 inh -9.88
CCCCNc1nc(N(C)c2ccccc2)nc(-n2ccnc2)n1	CYP2C9 inh 84, CYP2C19 inhib 85
Cc1ccc(CNC(=O)C23CN(Cc4ccccc4)CC2C(c2ccc([N+](=O)[O-])cc2)=NO3)o1 (configuration not stated)	CYP2C9 inh 53.8
COC(=O)Cn1c(CCS(=O)(=O)c2ccc(C)cc2)nc2ccccc21	CYP2C19 inhib 66
COc1ccc(OC(=O)c2cc(S(=O)(=O)N3CCCC3)ccc2Cl)cc1	none
CC(=O)Nc1ccc(S(=O)(=O)NNC(=O)c2cc3c4ccccc4n(C)c3s2)cc1	none
COc1ccc(C2C(C(=O)Nc3cccc(C)n3)c3ccccc3C(=O)N2C)cc1 (configuration not stated)	none
COc1ccc2c(OC)c3ccoc3nc2c1OC	none (no result: CYP2C19 act, CYP2C9 inh, CYP2C19 inhib, CYP2C9 act)
Cc1nn(-c2ccccc2)c(Cl)c1/C=C(\CC(=O)O)c1nc2ccccc2s1	CYP2C9 inh 74.3
CSc1nc(SCC(=O)NC(c2ccccc2)c2ccccc2)c2c3c(sc2n1)CN(C)CC3	CYP2C9 inh 57.4
Cc1cc(=O)[nH]c(Nc2ccc(C(=O)OC(C)C)cc2)n1	none
Cc1nnc(-c2cccc(Br)c2)c2cn(-c3ccccc3Cl)nc12	CYP2C9 inh 66, CYP2C19 inhib 60
COC(=O)C1=C(N)Oc2cc(C)n(Cc3ccco3)c(=O)c2C1c1cccc(Cl)c1 (configuration not stated)	CYP2C9 inh 56
c1ccc(OCCCCN2CCOCC2)cc1	none
COc1ccc(C2SCCN2S(=O)(=O)c2ccc(NC(C)=O)cc2)cc1 (configuration not stated)	CYP2C19 inhib 55
Cc1cc(NC(=O)c2cc(C3CC3)on2)no1	none (no result: CYP2C19 act, CYP2C9 inh, CYP2C19 inhib, CYP2C9 act)
Fc1cccc2sc(N3CCCCC3)nc12	CYP2C19 inhib 60
CCCCNC(=S)NNC(=O)c1sccc1C	CYP2C19 inhib 88
CC(C)C(=O)Nc1cccc(C(=O)NCc2ccc3c(c2)OCO3)c1	none (no result: CYP2C19 act, CYP2C9 inh, CYP2C19 inhib, CYP2C9 act)
COC(=O)c1c(C)[nH]c(C(=O)CSc2nnnn2-c2ccccc2)c1C	none (no result: Cav32 inh)
O=C(OCC#CCSc1nnc(-c2ccc(Br)cc2)o1)c1ccco1	none
CCOc1cccc(C2c3c(oc4cc(C)c(C)cc4c3=O)C(=O)N2CCCN(C)C)c1 (configuration not stated)	none
c1ccc(-c2nc(N3CCN(c4ccccc4)CC3)nc(-n3ccnc3)n2)cc1	CYP2C9 inh 66, CYP2C19 inhib 52
O=C(CN(CCc1ccccc1)C(=O)CNS(=O)(=O)c1ccc(F)cc1)NCc1ccco1	CYP2C19 inhib 73
O=C(CSc1nnc(-c2ccc(Cl)cc2)n1Cc1ccco1)Nc1ccc2c(c1)OCCO2	none
CCn1c(-c2cc(-c3cccc(OC)c3)nc3ccccc23)n[nH]c1=S	CYP2C9 inh 90.9
CCOC(=O)c1ccc(NC(=O)Cn2nnc(-c3ccccc3)n2)cc1	none
Cc1cccc(N2CC(C(=O)Nc3ccc4c(c3)OCO4)CC2=O)c1C (configuration not stated)	none
C/C(N)=C(/C#N)C(=O)CSc1ccc2c(c1)OCCO2	CYP2C19 inhib 95
O=C(CSc1nc2nc(-c3cccs3)cc(C(F)(F)F)c2c(=O)[nH]1)NCc1ccco1	CYP2C9 inh 72.5, Cav32 inh -3.97
O=C(c1cccc(C(=O)N2CCN(Cc3ccccc3)CC2)c1)N1CCN(Cc2ccccc2)CC1	CYP2C9 inh 82.2, CYP2C19 inhib 97.0
Nc1c(C(=O)c2ccccc2)oc2ccccc12	CYP2C19 inhib 85.3
CC1(C)c2[nH]c3ccccc3c2C[C@@H]2C(=O)N(c3ccc(F)cc3F)C(=O)N21	none (no result: CYP2C19 act, CYP2C9 inh, CYP2C19 inhib, CYP2C9 act)
CCOC(=O)C1CCCN(CC(=O)NC2CC2)C1 (configuration not stated)	none
COC(=O)c1c(-c2ccccc2)csc1NC(=O)CSc1ncnc2sc(C)c(C)c12	CYP2C9 inh 71
O=C(Nc1ccc(N2CCCC2)cc1)c1cccc(F)c1	Cav32 inh -5.7
CN1CC(=O)N2[C@H](c3ccc4c(c3)OCO4)c3[nH]c4ccccc4c3C[C@@H]2C1=O	none (no result: CYP2C19 act, CYP2C9 inh, CYP2C19 inhib, CYP2C9 act)
CC(=O)Nc1ccc(S(=O)(=O)Nc2nc3ccccc3s2)cc1	CYP2C9 inh 62
O=C(COC(=O)CCC(=O)c1cccs1)Nc1ccc(S(=O)(=O)N2CCOCC2)cc1	CYP2C9 inh 89
CCN1CCN(Cc2cc(=O)oc3cc4c(cc23)CCC4)CC1	none
O=C(Nc1c(F)c(F)c(F)c(F)c1F)NC1CCCCC1	none
COc1ccc(S(=O)(=O)Nc2cc3c4c(oc3c3ccccc23)CCCC4=O)cc1	CYP2C9 inh 82
O=C(Cn1cnc([N+](=O)[O-])c1)Nc1cc(Oc2ccc(Cl)cc2Cl)cc([N+](=O)[O-])c1	none (no result: CYP2C19 act, CYP2C9 inh, CYP2C19 inhib, CYP2C9 act)
COC(=O)c1ccc(Cl)c(NC(=O)c2ccc(-c3ccccc3)cc2)c1	none
CCCCNC(=O)/C=C/c1ccc(OC)c(Br)c1	none
COc1cc(-c2nc3oc4ccccc4c(=O)c3c(=O)n2Cc2ccco2)cc(OC)c1OC	none
CS(=O)(=O)N(CC(=O)N1CCN(c2ccc(F)cc2)CC1)c1cccc(Cl)c1	CYP2C9 act 2.4
O=C(c1cccc(Cl)c1)N1CCCC(c2ccc(Cl)cc2)=N1	CYP2C19 inhib 62
